Reference: PubChem BioAssay (EPA / NIEHS)
Activity calls are given as the source filed them. Rule for the calls: active = hit-call score of the fitted dose curve at least 0.9, where 1 is the maximum; inactive = score below 0.9.

Key:
[1] = BSK_hDFCGF_SRB: Viability Assessment in the BioMAP Diversity Plus: hDFCGF Assay (AID 2283061); details: primary human foreskin fibroblasts;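 note: cells exposed to compound for 24 h before the read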
How it was run: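 SRB-based viability read on primary human skin fibroblasts at 24 h: TCA fixation, 0.1% dye, 560 nm. Gain or loss of signal is fitted against the DMSO negative control.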

[2] = read-out: TIMP metallopeptidase inhibitor 1 (TIMP1), TIMP1 (gene 7076); experiment: BSK_hDFCGF_TIMP1: BioMAP Diversity Plus: hDFCGF Assay for TIMP metallopeptidase inhibitor 1 (TIMP1) Biomarker Activity (AID 2283062); details: primary human foreskin fibroblasts; actives raise or lower the signal
How it was run: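 Bidirectional curve fitting against DMSO baseline yielded this endpoint, based on ELISA detection of TIMP-1 in primary human foreskin fibroblasts exposed to compound for 24 h.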

[3] = read-out: Monokine induced gamma interferon (MIG), CXCL9 (gene 4283); experiment: BSK_hDFCGF_MIG: BioMAP Diversity Plus: hDFCGF Assay for Monokine induced gamma interferon (MIG) Biomarker Activity (AID 2283063); details: primary human foreskin fibroblasts; actives raise or lower the signal
How it was run: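 Endpoint derived by bidirectional fitting relative to DMSO; MIG quantified via ELISA in primary human foreskin fibroblasts harvested 24 h after dosing.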

[4] = read-out: Matrix Metallopeptidase 1 (MMP1), MMP1 (gene 4312); experiment: BSK_hDFCGF_MMP1: BioMAP Diversity Plus: hDFCGF Assay for Matrix Metallopeptidase 1 (MMP1) Biomarker Activity (AID 2283064); details: primary human foreskin fibroblasts; actives raise or lower the signal
How it was run: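 Primary human foreskin fibroblasts exposed to chemicals for 24 h; MMP1 measured by ELISA. Cytotoxicity tracked by SRB staining in parallel cultures; bidirectional fit relative to DMSO.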

[5] = read-out: Vascular cell adhesion molecule 1 (VCAM1), VCAM1 (gene 7412); experiment: BSK_hDFCGF_VCAM1: BioMAP Diversity Plus: hDFCGF Assay for Vascular cell adhesion molecule 1 (VCAM1) Biomarker Activity (AID 2283065); details: primary human foreskin fibroblasts; actives raise or lower the signal;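 for AC50: VCAM-1 protein level quantified by ELISA after 24 h chemical exposure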
How it was run: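 Measured after 24 h chemical treatment of primary human skin fibroblasts, VCAM-1 was detected by ELISA and concentration-response analysed in both directions versus DMSO vehicle.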

[6] = read-out: Plasminogen activator inhibitor-1 (PAI1), SERPINE1 (gene 5054); experiment: BSK_hDFCGF_PAI1: BioMAP Diversity Plus: hDFCGF Assay for Plasminogen activator inhibitor-1 (PAI1) Biomarker Activity (AID 2283066); details: primary human foreskin fibroblasts; actives raise or lower the signal
How it was run: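 PAI-1 levels, determined by ELISA, served as the endpoint in human foreskin fibroblast cultures exposed to compound for 24 h, with DMSO as baseline.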

[7] = read-out: Intercellular Adhesion Molecule 1 (ICAM1), ICAM1 (gene 3383); experiment: BSK_KF3CT_ICAM1: BioMAP Diversity Plus: KF3CT Assay for Intercellular Adhesion Molecule 1 (ICAM1) Biomarker Activity (AID 2283067); details: primary human keratinocytes with fibroblasts; actives raise or lower the signal
How it was run: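 Bidirectional curve fitting against a DMSO baseline was applied to ICAM-1 ELISA signal from primary human skin co-cultures harvested 24 h after treatment, with SRB staining of parallel wells for overt cytotoxicity.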

[8] = read-out: Interferon-gamma inducible Protein 10 (IP10), CXCL10 (gene 3627); experiment: BSK_KF3CT_IP10: BioMAP Diversity Plus: KF3CT Assay for Interferon-gamma inducible Protein 10 (IP10) Biomarker Activity (AID 2283068); details: primary human keratinocytes with fibroblasts; actives raise or lower the signal
How it was run: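 In a primary skin co-culture of keratinocytes and fibroblasts, IP-10 is quantified by ELISA at 24 h after dosing. SRB staining of parallel wells monitors overt toxicity. Curves are fitted both directions against DMSO.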

[9] = BSK_KF3CT_SRB: Viability Assessment in the BioMAP Diversity Plus: KF3CT Assay (AID 2283069); details: primary human keratinocytes with fibroblasts;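 note: total protein by sulforhodamine B staining as a cytotoxicity measure; read 24 h after compound addition; fitted for both signal gain and loss against DMSO baseline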
How it was run: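 Human keratinocyte and foreskin fibroblast co-culture exposed to chemical for 24 h. Total protein measured in parallel cultures by 0.1% sulforhodamine B staining after 10% TCA fixation, read at 560 nm; bidirectional fit relative to DMSO.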

[10] = read-out: Interleukin-1 alpha (IL1a), IL1A (gene 3552); experiment: BSK_KF3CT_IL1a: BioMAP Diversity Plus: KF3CT Assay for Interleukin-1 alpha (IL1a) Biomarker Activity (AID 2283070); details: primary human keratinocytes with fibroblasts; actives raise or lower the signal
How it was run: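 Primary human keratinocyte plus foreskin fibroblast co-culture, dosed and measured at 24 h in 96-well plates. IL-1a level quantified by ELISA; bidirectional fit relative to DMSO.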

[11] = read-out: TIMP metallopeptidase inhibitor 2 (TIMP2), TIMP2 (gene 7077); experiment: BSK_KF3CT_TIMP2: BioMAP Diversity Plus: KF3CT Assay for TIMP metallopeptidase inhibitor 2 (TIMP2) Biomarker Activity (AID 2283071); details: primary human keratinocytes with fibroblasts; actives raise or lower the signal
How it was run: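 Keratinocyte–fibroblast co-culture, 24 h exposure; TIMP-2 ELISA, DMSO-normalised bidirectional fit. Parallel SRB (0.1%, TCA-fixed, 560 nm) total-protein staining gauges cytotoxicity.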

[12] = read-out: C-C motif chemokine 2 (Homo sapiens) (UniProt P13500); experiment: BSK_KF3CT_MCP1: BioMAP Diversity Plus: KF3CT Assay for Monocyte Chemoattractant Protein 1 (MCP1/CCL2) Biomarker Activity (AID 2283073); details: primary human keratinocytes with fibroblasts; actives raise or lower the signal
How it was run: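 Biomarker MCP-1 is measured by ELISA in primary human keratinocytes co-cultured with foreskin fibroblasts, 24 h after chemical treatment; DMSO serves as the negative control and activity baseline.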

[13] = read-out: Matrix Metallopeptidase 9 (MMP9), MMP9 (gene 4318); experiment: BSK_KF3CT_MMP9: BioMAP Diversity Plus: KF3CT Assay for Matrix Metallopeptidase 9 (MMP9) Biomarker Activity (AID 2283074); details: primary human keratinocytes with fibroblasts; actives raise or lower the signal;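 for AC50: MMP9 protein level quantified by ELISA in the co-culture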
How it was run: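 Human keratinocyte and foreskin fibroblast co-culture exposed to chemicals for 24 h; MMP9 biomarker measured by ELISA, bidirectional fitting relative to DMSO; cytotoxicity tracked by SRB total protein staining in parallel cultures.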

[14] = read-out: urokinase plasminogen activator (uPA), PLAU (gene 5328); experiment: BSK_KF3CT_uPA: BioMAP Diversity Plus: KF3CT Assay for urokinase plasminogen activator (uPA) Biomarker Activity (AID 2283075); details: primary human keratinocytes with fibroblasts; actives raise or lower the signal
How it was run: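 Primary human keratinocyte/foreskin fibroblast co-culture exposed to chemical; uPA measured by ELISA at 24 h. Bidirectional fit versus DMSO, with parallel SRB total-protein staining for cytotoxicity.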

[15] = read-out: CD40, CD40 (gene 958); experiment: BSK_LPS_CD40: BioMAP Diversity Plus: LPS Assay for CD40 Biomarker Activity (AID 2283076); details: primary human HUVEC with PBMC; actives raise or lower the signal
How it was run: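 Using a multiplexed primary human co-culture (umbilical vein endothelium plus PBMC), CD40 was read by ELISA 24 h after dosing, with cytotoxicity tracked by sulforhodamine B staining of parallel cultures and activity fitted bidirectionally versus DMSO.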

[16] = read-out: E-selectin (Homo sapiens) (UniProt P16581); experiment: BSK_LPS_Eselectin: BioMAP Diversity Plus: LPS Assay for Eselectin Biomarker Activity (AID 2283077); details: primary human HUVEC with PBMC; actives raise or lower the signal
How it was run: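 Dose chemical onto LPS-driven HUVEC/PBMC co-culture; after 24 h, run ELISA for E-selectin; fit up- and down-going responses relative to DMSO control.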

[17] = read-out: Interleukin-8 (IL8), CXCL8 (gene 3576); experiment: BSK_LPS_IL8: BioMAP Diversity Plus: LPS Assay for Interleukin-8 (IL8) Biomarker Activity (AID 2283078); details: primary human HUVEC with PBMC; actives raise or lower the signal
How it was run: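 In this LPS system, chemical-treated human umbilical vein endothelium/PBMC co-cultures were harvested at 24 h for IL-8 ELISA.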

[18] = BSK_LPS_SRB: Viability Assessment in the BioMAP Diversity Plus: LPS Assay (AID 2283079); details: primary human HUVEC with PBMC;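 note: total protein by sulforhodamine B absorbance as a cytotoxicity measure; measured one day after compound addition; fitted in both directions against DMSO so loss or gain of signal counts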
How it was run: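 Cytotoxicity endpoint in human endothelial–PBMC co-culture: 24 h exposure, then SRB (0.1%) staining, 560 nm read.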

[19] = read-out: Interleukin-1 alpha (IL1a), IL1A (gene 3552); experiment: BSK_LPS_IL1a: BioMAP Diversity Plus: LPS Assay for Interleukin-1 alpha (IL1a) Biomarker Activity (AID 2283080); details: primary human HUVEC with PBMC; actives raise or lower the signal
How it was run: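 Primary human HUVEC and PBMC co-culture stimulated with LPS is dosed and harvested at 24 h. Both increases and decreases in ELISA-measured IL-1a are scored relative to DMSO.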

[20] = read-out: Transforming growth factor beta 1 (TGFb1), TGFB1 (gene 7040); experiment: BSK_KF3CT_TGFb1: BioMAP Diversity Plus: KF3CT Assay for Transforming growth factor beta 1 (TGFb1) Biomarker Activity (AID 2283072); details: primary human keratinocytes with fibroblasts; actives raise or lower the signal
How it was run: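 Signal changes in either direction, relative to DMSO, define activity here. TGF-b1 is read by ELISA from a human keratinocyte-fibroblast co-culture 24 h post-dose.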

Measured: AC50

Sequence of E-selectin (Homo sapiens) (P16581 whole entry, looked up): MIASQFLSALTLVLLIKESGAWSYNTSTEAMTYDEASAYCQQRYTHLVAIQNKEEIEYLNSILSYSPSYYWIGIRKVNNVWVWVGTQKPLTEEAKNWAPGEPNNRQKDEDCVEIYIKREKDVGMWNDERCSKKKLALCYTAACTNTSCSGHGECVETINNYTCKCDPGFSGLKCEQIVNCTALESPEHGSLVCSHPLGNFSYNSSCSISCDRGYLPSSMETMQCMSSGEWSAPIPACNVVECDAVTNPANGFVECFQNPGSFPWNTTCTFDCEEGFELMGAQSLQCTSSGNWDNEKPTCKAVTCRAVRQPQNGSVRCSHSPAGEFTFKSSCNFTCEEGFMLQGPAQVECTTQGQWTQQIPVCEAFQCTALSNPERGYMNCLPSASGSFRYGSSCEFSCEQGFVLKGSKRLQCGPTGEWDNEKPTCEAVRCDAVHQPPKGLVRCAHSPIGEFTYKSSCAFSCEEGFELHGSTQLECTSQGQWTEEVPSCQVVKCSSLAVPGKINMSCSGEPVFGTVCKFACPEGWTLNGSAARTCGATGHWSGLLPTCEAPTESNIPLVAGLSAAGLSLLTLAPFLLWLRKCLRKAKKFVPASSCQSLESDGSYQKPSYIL

CCN(CC)CCNc1ccc(CNC=O)c2sc3ccc(OC)cc3c(=O)c12
active: [1] 14.6 µM | [2] 13.1 µM | [3] 34.2 µM | [4] 10.7 µM | [5] 32.4 µM | [6] 11 µM | [7] 31.6 µM | [8] 30.8 µM | [9] 26.4 µM | [10] 22.3 µM | [11] 25 µM | [12] 36.6 µM | [13] 17.5 µM | [14] 25.8 µM | [15] 35.4 µM | [16] 13.1 µM | [17] 11.2 µM | [18] 25.3 µM | [19] 11.8 µM

c1ccc2c(c1)ccc1ccccc12
inactive: all assays above

CCCCCCCCCCCCN1CCCC1=O
active: [1] 34 µM | [2] 32.7 µM | [3] 39 µM | [4] 34.8 µM | [5] 33 µM | [6] 30.6 µM | [7] 36.8 µM | [8] 35.5 µM | [9] 33.4 µM | [10] 35.2 µM | [11] 31.3 µM | [20] 34.2 µM | [12] 34.3 µM | [13] 35 µM | [14] 36.7 µM | [15] 32.2 µM | [16] 33.8 µM | [17] 31.3 µM | [18] 27.4 µM | [19] 33 µM

CCCCC(CC)COC(=O)CCCCC(=O)OCC(CC)CCCC (stereo not drawn)
inactive: all assays above

Cc1cc(CCN2CCN(c3nsc4ccccc34)CC2)cc2c1NC(=O)CC2(C)C
active: [1] 13.4 µM | [2] 9.33 µM | [3] 10.9 µM | [4] 8.43 µM | [5] 5.57 µM | [6] 14.6 µM | [7] 29.6 µM | [8] 33.4 µM | [9] 11.7 µM | [10] 26.6 µM | [11] 20 µM | [20] 13.2 µM | [12] 28.8 µM | [13] 16.5 µM | [14] 13.4 µM | [15] 14.3 µM | [16] 30 µM | [17] 19.5 µM | [18] 32.8 µM | [19] 10.3 µM

OC1CCCCC1
inactive: all assays above

O=C(OCCOCCOC(=O)c1ccccc1)c1ccccc1
inactive: all assays above

CCc1nn(C2CCCCC2)c2cc(C3(C#N)CCC(C(=O)O)CC3)ccc12 (stereo not drawn)
inactive: [7] | [9] | [10] | [20]
active: [1] 4.51 µM | [2] 3.54 µM | [3] 20 µM | [4] 8.18 µM | [5] 7.89 µM | [6] 5.35 µM | [8] 28.1 µM | [11] 11.5 µM | [12] 20 µM | [13] 8.4 µM | [14] 11.3 µM | [15] 2.51 µM | [16] 16.1 µM | [17] 20 µM | [18] 4.2 µM | [19] 1.15 µM

CC(C)CCCCCCOC(=O)CCCCC(=O)OCCCCCCC(C)C
inactive: all assays above

CCCCOCCO
not listed: [20]
inactive: all other assays above

C=C(C)C(=O)OCCC(F)(F)C(F)(F)C(F)(F)C(F)(F)C(F)(F)C(F)(F)F
inactive: all assays above
